The nature of experiment [1]: SU-DIPG-VI glioma cell viability, MIPE4.0 library, CellTiter-Glo luminescence, qHTS (AID 1347066; cut-off not given, nearly all actives have AC50 up to about 30 µM;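 also: cells exposed to compound for 48 hours before readout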). Particulars: CellTiter-Glo ATP luminescence. In general terms: Cellular ATP, detected with luciferase, serves as a proxy for viable cell number.
The nature of experiment [2]: SU-DIPG-XXV glioma cell viability, MIPE5.0 library, qHTS (AID 1347068; cut-off not given, nearly all actives have IC50 up to about 30 µM). A general note: Quantitative high-throughput screening tests each substance at several concentrations.
Experiment [3] can be described thus: sensitizers of A549 cells to miR-34 induction, primary screen, imaging, A549 dox-inducible miR-34, nuclei and caspase counts (AID 1347080;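 active = compounds whose cell count with miR-34 switched on is under 0.7 times the count with it off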). Particulars: A549 miR-34 inducible, Hoechst nuclei count, 48 h.
A short description of experiment [4]: modifiers of HSF1 nuclear foci, imaging, Selleck Cancer Library (AID 1347162; in the data active = plate-normalised HSF1 focus index below about 0.46). Particulars: human cells, at 10 µM; SSMD: measured here: HSF1 foci SSMD mean; cell count: measured here: cell number; plate-normalised HSF1 focus index: stronger effect = lower value.
Experiment [5] in a line: survival rescue of mitochondrial mutant cells in low glucose, primary screen, MELAS cybrids, Rieske KO mouse fibroblasts, CellTiter-Glo (AID 1508586;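 active = mean z-score across replicates of 1.96 or higher in either the MELAS or the Rieske mutant cell line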;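 also: z relative to plate mean and SD of compound and empty wells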).
Experiment [6] in a line: ovarian cancer cell viability with rucaparib, profiling panel, oncology-focused library, rucaparib conditional (AID 1508598). Particulars: patient-derived ovarian cancer cells, CellTiter-Glo viability, 144 h, stronger effect = lower value.
Experiment [7] is described as follows: growth inhibition of DIPG glioma cells, dose response, cell-based, SU-DIPG-IV, MIPE4.0, CellTiter-Glo, qHTS (AID 1347063; cut-off not given, nearly all actives have AC50 up to about 30 µM;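 also: compound exposure lasted 48 hours before the viability readout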). As to conditions: SU-DIPG-IV viability, CellTiter-Glo ATP luminescence.
Experiment [8] is described as follows: growth inhibition of DIPG glioma cells, dose response, cell-based, SU-DIPG-XIII, MIPE5.0, CellTiter-Glo, qHTS (AID 1347064; cut-off not given, nearly all actives have AC50 up to about 23 µM). Particulars: SU-DIPG-XIII viability, CellTiter-Glo ATP luminescence.
[9] abbreviates: stronger effect = lower value, cell number ratio, induced over uninduced.
The mark [10] stands for this setting: measured here: relative caspase fold change +Dox/-Dox.
[11] abbreviates: measured here: total cells with miR-34 induction, stronger effect = lower value.
Setting [12] is: measured here: total cells without miR-34 induction.

Inconclusive results are not listed. Active and inactive are the calls of the source.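 The calls were made as follows, unless noted: active = normalized viability below 100% at a tested concentration; inactive = the rest.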

Regarding `Cn1cc(C2=C(c3cn(C4CCN(Cc5ccccn5)CC4)c4ccccc34)C(=O)NC2=O)c2ccccc21`, the result in experiment [1] and in experiment [2] was inactive. In addition, the fold change in experiment [3] (setting [9]) is 0.96 (inactive); in experiment [3] (setting [10]) it was 1.18. Further, the cell count in experiment [3] (setting [11]) came to 6030; in experiment [3] (setting [12]) it was 6280; in experiment [4], 6710. This compound also gave an SSMD in experiment [4] of 0.559. In addition, the plate-normalised HSF1 focus index in experiment [4] is 1.03 (inactive). For the same compound, the z-score in experiment [5] (MELAS cybrid survival, CellTiter-Glo 48 h, stronger effect = higher value) is -0.204 (inactive); in experiment [5] (Rieske KO mouse fibroblast survival, CellTiter-Glo 72 h), -2.05. Moreover, the viability in experiment [6] (at 0.000305 µM, OCI-C5x cells, with rucaparib 10 µM, 100% = cells with rucaparib alone) was 118% (inactive); in experiment [6] (at 0.000305 µM, OCI-C5x cells, without rucaparib), 151% (inactive); in experiment [6] (at 0.000305 µM, OCI-P5x cells, with rucaparib 20 µM, 100% = cells with rucaparib alone), 108% (inactive); in experiment [6] (at 0.000305 µM, OCI-P5x cells, without rucaparib), 115% (inactive); in experiment [6] (at 0.00122 µM, OCI-C5x cells, with rucaparib 10 µM, 100% = cells with rucaparib alone), 136% (inactive); in experiment [6] (at 0.00122 µM, OCI-C5x cells, without rucaparib), 148% (inactive). Also, the viability in experiment [6] (at 0.00122 µM, OCI-P5x cells, with rucaparib 20 µM, 100% = cells with rucaparib alone) is 113% (inactive); in experiment [6] (at 0.00122 µM, OCI-P5x cells, without rucaparib), 105% (inactive); in experiment [6] (at 0.00488 µM, OCI-C5x cells, with rucaparib 10 µM, 100% = cells with rucaparib alone), 127% (inactive); in experiment [6] (at 0.00488 µM, OCI-C5x cells, without rucaparib), 136% (inactive); in experiment [6] (at 0.00488 µM, OCI-P5x cells, with rucaparib 20 µM, 100% = cells with rucaparib alone) it was 109% (inactive); in experiment [6] (at 0.00488 µM, OCI-P5x cells, without rucaparib), 105% (inactive). Besides, the viability in experiment [6] (at 0.0195 µM, OCI-C5x cells, with rucaparib 10 µM, 100% = cells with rucaparib alone) was 138% (inactive); in experiment [6] (at 0.0195 µM, OCI-C5x cells, without rucaparib), 144% (inactive); in experiment [6] (at 0.0195 µM, OCI-P5x cells, with rucaparib 20 µM, 100% = cells with rucaparib alone) it was 106% (inactive); in experiment [6] (at 0.0195 µM, OCI-P5x cells, without rucaparib), 98.4% (active); in experiment [6] (at 0.0781 µM, OCI-C5x cells, with rucaparib 10 µM, 100% = cells with rucaparib alone), 127% (inactive); in experiment [6] (at 0.0781 µM, OCI-C5x cells, without rucaparib), 149% (inactive). The viability is 119% (inactive) in experiment [6] (at 0.0781 µM, OCI-P5x cells, with rucaparib 20 µM, 100% = cells with rucaparib alone); 105% (inactive) in experiment [6] (at 0.0781 µM, OCI-P5x cells, without rucaparib); 136% (inactive) in experiment [6] (at 0.313 µM, OCI-C5x cells, with rucaparib 10 µM, 100% = cells with rucaparib alone); 146% (inactive) in experiment [6] (at 0.313 µM, OCI-C5x cells, without rucaparib); 111% (inactive) in experiment [6] (at 0.313 µM, OCI-P5x cells, with rucaparib 20 µM, 100% = cells with rucaparib alone); 93.7% (active) in experiment [6] (at 0.313 µM, OCI-P5x cells, without rucaparib). For the same compound, the viability in experiment [6] (at 1.25 µM, OCI-C5x cells, with rucaparib 10 µM, 100% = cells with rucaparib alone) is 149% (inactive); in experiment [6] (at 1.25 µM, OCI-C5x cells, without rucaparib), 156% (inactive); in experiment [6] (at 1.25 µM, OCI-P5x cells, with rucaparib 20 µM, 100% = cells with rucaparib alone), 113% (inactive); in experiment [6] (at 1.25 µM, OCI-P5x cells, without rucaparib) it was 92.6% (active); in experiment [6] (at 5 µM, OCI-C5x cells, with rucaparib 10 µM, 100% = cells with rucaparib alone), 159% (inactive); in experiment [6] (at 5 µM, OCI-C5x cells, without rucaparib), 140% (inactive). In addition, the viability in experiment [6] (at 5 µM, OCI-P5x cells, with rucaparib 20 µM, 100% = cells with rucaparib alone) is 102% (inactive); in experiment [6] (at 5 µM, OCI-P5x cells, without rucaparib), 99.4% (active).

Consider `CN1C(=O)[C@]23CC4=CC=C[C@H](O)[C@H]4N2C(=O)[C@@]1(CO)SS3`, for which the fold change in experiment [3] (stronger effect = lower value) is 0.901 (inactive); in experiment [3] (setting [10]), 1.24. Further, the cell count in experiment [3] (setting [11]) was determined as 657; in experiment [3] (setting [12]), 730.

On to `COc1ccc(/C=C/C(=O)CC(=O)/C=C/c2ccc(OC)c(OC)c2)cc1OC`, for which the figures for the fold change in experiment [3] (setting [9]) and in experiment [3] (setting [10]) were 0.864 (inactive) and 0.752, respectively. In addition, the cell count in experiment [3] (setting [11]) came out at 5430; in experiment [3] (setting [12]), 6280.

In the case of `Cc1c(C(=O)Nc2cccc(C(F)(F)F)c2)cc(-c2ccccc2)n1CCCN1CCOCC1`, the AC50 in experiment [7] was 18.7 µM (active). Besides, the outcome in experiment [8] was inactive.

With `CC(C)[C@]1(O)[C@@H](OC(=O)c2ccc[nH]2)[C@@]2(O)[C@@]3(C)C[C@]4(O)O[C@@]5([C@H](O)[C@@H](C)CC[C@]35O)[C@@]2(O)C41C`, the fold change in experiment [3] (stronger effect = lower value) is 0.925 (inactive); in experiment [3] (setting [10]) it was 1.12. Further, the figures for the cell count in experiment [3] (setting [11]) and in experiment [3] (setting [12]) were 5510 and 5960, respectively.

Consider `C=C(C)[C@@H]1CCC(C)=C[C@H]1C1=C(O)C(=O)C(CCCCC)=CC1=O`, for which the fold change in experiment [3] (setting [9]) was 1.08 (inactive); in experiment [3] (setting [10]), 0.935. In addition, the cell count came to 5410 in experiment [3] (setting [11]) and 5000 in experiment [3] (setting [12]).

In the case of `CCCCCCC(=O)O[C@H]1CC[C@H]2[C@@H]3CC(=O)C4=CC(=O)CC[C@]4(C)[C@H]3CC[C@]12C`, the fold change in experiment [3] (stronger effect = lower value) was 0.899 (inactive); in experiment [3] (setting [10]) it was 0.574. For the same compound, the cell count came to 5250 in experiment [3] (setting [11]) and 5830 in experiment [3] (setting [12]).

In general, viability refers to a read-out of living cells in per cent, often relative to untreated cells. Usually AC50 stands for the concentration at which the activity in the assay is half-maximal.

The values above are taken from PubChem BioAssay.
